From PubChem BioAssay (NCATS)
Results filed as inconclusive are left out. Active and inactive are the calls of the source. Calls follow the shape of the dose curve; as a rule, active = well fitted inhibition curve with a large enough effect; inconclusive = small, poorly fitted or top-dose-only effect; inactive = flat fitted curve, though single readings scatter. Bridge positions count the residues as written; N and C are the ends. Square brackets hold non-standard residues; d marks the D form. Peptide text beside a SMILES is read from it. * marks the point of attachment. Ileψ(thiazoline)Cys = CC[C@H](C)[C@H](N)C1=N[C@H](C(=O)*)CS1; d(aIle) = CC[C@H](C)[C@@H](N)C(=O)O; dOrn = NCCC[C@@H](N)C(=O)O

test system: JCK; experiment: qHTS profiling for inhibitors of Plasmodium falciparum proliferation (AID 504749); also: nearly all actives have a fitted effect of over 60% in size;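 as to activity, negative = inhibition: 0% = DMSO vehicle and full inhibition = artemisinin control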; conditions: P. falciparum in erythrocytes, SYBR Green DNA, 72 h; series mostly up to 12.8 µM; activity, negative = inhibition: at the top concentration
Procedure, shortened: (§1)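 Three-day growth assay of blood-stage parasites in erythrocytes (0.3% parasitemia, 2.5% hematocrit) at 37 C, 5% CO2, quantified by SYBR Green DNA staining after overnight detergent lysis.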
Potency is read from the fitted curve at half-maximal effect.

Q: Which “activity, negative = inhibition” value does the source give for `C[C@@H]1C[C@H]2[C@@H]3C[C@H](F)C4=CC(=O)C=C[C@@]4(C)[C@]3(F)[C@H](O)C[C@]2(C)[C@@]1(O)C(=O)CO` here?
A: 6.2% (inactive)

Q: For `C[C@H](O)Cn1cnc2c1c(=O)n(C)c(=O)n2C`, which “activity, negative = inhibition” value is on record?
A: 0.0867% (inactive)

Q: With `CCCCC[C@H](O)/C=C\[C@@H]1[C@H](O)CC(=O)[C@@H]1CCCCCCC(=O)O` as the compound, how does the “activity, negative = inhibition” value read?
A: 1.49% (inactive)

Q: `CC(=C(CCOP(=O)(O)O)SC(=O)c1ccccc1)N(C=O)Cc1cnc(C)nc1N` was tested. Which “activity, negative = inhibition” value did it give?
A: 12.5% (inactive)

Q: With `NC[C@@H]1O[C@@H](O[C@H]2[C@H](O)[C@H](O[C@@H]3O[C@H](CO)[C@@H](O)[C@H](N)[C@@H]3O)[C@@H](N)C[C@H]2N)[C@H](N)C[C@@H]1O` as the compound, how does the “activity, negative = inhibition” value read?
A: 10.8% (inactive)

Q: How did the “activity, negative = inhibition” value turn out when `CCc1c(C)[nH]c2c1C(=O)[C@H](CN1CCOCC1)CC2` was run?
A: 10.8% (inactive)

Q: For `C=C1c2c(Cl)ccc(O)c2C(O)=C2C(=O)[C@@]3(O)C(O)=C(C(N)=O)C(=O)[C@@H](N(C)C)[C@@H]3[C@@H](O)[C@H]12`, which “activity, negative = inhibition” value is on record?
A: 6.37% (inactive)

Q: With `CC[C@H](C)[C@H](N)C1=N[C@H](C(=O)N[C@@H](CC(C)C)C(=O)N[C@@H](CCC(=O)O)C(=O)N[C@@H](C(=O)N[C@H]2CCCCNC(=O)[C@@H](CC(N)=O)NC(=O)[C@@H](CC(=O)O)NC(=O)[C@@H](Cc3cnc[nH]3)NC(=O)[C@@H](Cc3ccccc3)NC(=O)[C@@H]([C@@H](C)CC)NC(=O)[C@@H](CCCN)NC2=O)[C@@H](C)CC)CS1` ({Ileψ(thiazoline)Cys}-LE[d(aIle)]K[dOrn][d(aIle)][dF][dH][dD][dN]; lactam 4-C) as the compound, how does the “activity, negative = inhibition” value read?
A: -5.56% (inactive)

Q: Which Potency does the source give for `O=C(N/N=C\c1ccc([N+](=O)[O-])o1)c1ccc(O)cc1` here?
A: 3.98 µM (active)

Q: Which “activity, negative = inhibition” value does the source give for `CCOC(=O)O[C@@H](C)OC(=O)[C@@H]1N2C(=O)[C@@H](NC(=O)[C@@H](N)c3ccccc3)[C@H]2SC1(C)C` here?
A: 7.74% (inactive)

Q: Which “activity, negative = inhibition” value does the source give for `Cc1cccc(CN2CCN([C@@H](c3ccccc3)c3ccc(Cl)cc3)CC2)c1` here?
A: 25.8% (inactive)

Q: For `Cc1ccsc1/C=C\C1=NCCCN1C`, which “activity, negative = inhibition” value is on record?
A: -1.75% (inactive)

Q: With `O=C(O)COCCN1CCN([C@@H](c2ccccc2)c2ccc(Cl)cc2)CC1` as the compound, how does the “activity, negative = inhibition” value read?
A: 26.4% (inactive)

Q: Which “activity, negative = inhibition” value does the source give for `C#C[C@]1(O)CC[C@@H]2[C@H]3CCC4=CCCC[C@@H]4[C@@H]3CC[C@@]21C` here?
A: -2.72% (inactive)

Q: `CC1(C)[C@@H](OC(=O)CCC(=O)O)CC[C@@]2(C)[C@H]1CC[C@@]1(C)[C@H]2C(=O)C=C2[C@H]3C[C@](C)(C(=O)O)CC[C@]3(C)CC[C@@]21C` was tested. Which “activity, negative = inhibition” value did it give?
A: 12% (inactive)

Q: For `C[C@H](CCC(=O)O)[C@H]1CC[C@@H]2[C@@H]3[C@@H](O)C[C@H]4C[C@@H](O)CC[C@@]4(C)[C@H]3CC[C@@]21C`, which “activity, negative = inhibition” value is on record?
A: 8.29% (inactive)

Q: For `CN1CCO[C@H](c2ccccc2)c2ccccc2C1`, which “activity, negative = inhibition” value is on record?
A: -16.9% (inactive)

test system: N140; experiment: as above; conditions: P. falciparum in erythrocytes, SYBR Green DNA, 72 h; series mostly up to 12.8 µM; activity, negative = inhibition: at the top concentration
Procedure, shortened: as §1

Q: For `C[C@@H]1C[C@H]2[C@@H]3C[C@H](F)C4=CC(=O)C=C[C@@]4(C)[C@]3(F)[C@H](O)C[C@]2(C)[C@@]1(O)C(=O)CO`, which “activity, negative = inhibition” value is on record?
A: 3.87% (inactive)

Q: Which “activity, negative = inhibition” value does the source give for `C[C@H](O)Cn1cnc2c1c(=O)n(C)c(=O)n2C` here?
A: 4.88% (inactive)

Q: For `CCCCC[C@H](O)/C=C\[C@@H]1[C@H](O)CC(=O)[C@@H]1CCCCCCC(=O)O`, which “activity, negative = inhibition” value is on record?
A: -11.9% (inactive)

Q: `CC(=C(CCOP(=O)(O)O)SC(=O)c1ccccc1)N(C=O)Cc1cnc(C)nc1N` was tested. Which “activity, negative = inhibition” value did it give?
A: -8.06% (inactive)

Q: With `NC[C@@H]1O[C@@H](O[C@H]2[C@H](O)[C@H](O[C@@H]3O[C@H](CO)[C@@H](O)[C@H](N)[C@@H]3O)[C@@H](N)C[C@H]2N)[C@H](N)C[C@@H]1O` as the compound, how does the “activity, negative = inhibition” value read?
A: 17.8% (inactive)

Q: How did the “activity, negative = inhibition” value turn out when `CCc1c(C)[nH]c2c1C(=O)[C@H](CN1CCOCC1)CC2` was run?
A: 8.33% (inactive)

Q: How did the “activity, negative = inhibition” value turn out when `C=C1c2c(Cl)ccc(O)c2C(O)=C2C(=O)[C@@]3(O)C(O)=C(C(N)=O)C(=O)[C@@H](N(C)C)[C@@H]3[C@@H](O)[C@H]12` was run?
A: -15% (inactive)

Q: How did the “activity, negative = inhibition” value turn out when `CC[C@H](C)[C@H](N)C1=N[C@H](C(=O)N[C@@H](CC(C)C)C(=O)N[C@@H](CCC(=O)O)C(=O)N[C@@H](C(=O)N[C@H]2CCCCNC(=O)[C@@H](CC(N)=O)NC(=O)[C@@H](CC(=O)O)NC(=O)[C@@H](Cc3cnc[nH]3)NC(=O)[C@@H](Cc3ccccc3)NC(=O)[C@@H]([C@@H](C)CC)NC(=O)[C@@H](CCCN)NC2=O)[C@@H](C)CC)CS1` ({Ileψ(thiazoline)Cys}-LE[d(aIle)]K[dOrn][d(aIle)][dF][dH][dD][dN]; lactam 4-C) was run?
A: 3.12% (inactive)

Q: `O=C(N/N=C\c1ccc([N+](=O)[O-])o1)c1ccc(O)cc1` was tested. Which Potency did it give?
A: 3.16 µM (active)

Q: Which “activity, negative = inhibition” value does the source give for `CCOC(=O)O[C@@H](C)OC(=O)[C@@H]1N2C(=O)[C@@H](NC(=O)[C@@H](N)c3ccccc3)[C@H]2SC1(C)C` here?
A: 10.8% (inactive)

Q: How did the “activity, negative = inhibition” value turn out when `Cc1ccsc1/C=C\C1=NCCCN1C` was run?
A: 10.6% (inactive)

Q: `O=C(O)COCCN1CCN([C@@H](c2ccccc2)c2ccc(Cl)cc2)CC1` was tested. Which “activity, negative = inhibition” value did it give?
A: -14.7% (inactive)

Q: For `C#C[C@]1(O)CC[C@@H]2[C@H]3CCC4=CCCC[C@@H]4[C@@H]3CC[C@@]21C`, which “activity, negative = inhibition” value is on record?
A: 8.6% (inactive)

Q: For `CC1(C)[C@@H](OC(=O)CCC(=O)O)CC[C@@]2(C)[C@H]1CC[C@@]1(C)[C@H]2C(=O)C=C2[C@H]3C[C@](C)(C(=O)O)CC[C@]3(C)CC[C@@]21C`, which “activity, negative = inhibition” value is on record?
A: 7.56% (inactive)

Q: How did the “activity, negative = inhibition” value turn out when `C[C@H](CCC(=O)O)[C@H]1CC[C@@H]2[C@@H]3[C@@H](O)C[C@H]4C[C@@H](O)CC[C@@]4(C)[C@H]3CC[C@@]21C` was run?
A: -15.6% (inactive)
